These results are taken from the supplement of paper PMC10681739.
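Note: Full-length recombinant human ETS1 or RUNX1 bound to double-stranded 36-bp genomic probes on microarrays, detected by protein-specific primary antibody and Alexa488 secondary, spot fluorescence as median of four replicate spots.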

Sequence of RUNX1 (Q01196 whole entry): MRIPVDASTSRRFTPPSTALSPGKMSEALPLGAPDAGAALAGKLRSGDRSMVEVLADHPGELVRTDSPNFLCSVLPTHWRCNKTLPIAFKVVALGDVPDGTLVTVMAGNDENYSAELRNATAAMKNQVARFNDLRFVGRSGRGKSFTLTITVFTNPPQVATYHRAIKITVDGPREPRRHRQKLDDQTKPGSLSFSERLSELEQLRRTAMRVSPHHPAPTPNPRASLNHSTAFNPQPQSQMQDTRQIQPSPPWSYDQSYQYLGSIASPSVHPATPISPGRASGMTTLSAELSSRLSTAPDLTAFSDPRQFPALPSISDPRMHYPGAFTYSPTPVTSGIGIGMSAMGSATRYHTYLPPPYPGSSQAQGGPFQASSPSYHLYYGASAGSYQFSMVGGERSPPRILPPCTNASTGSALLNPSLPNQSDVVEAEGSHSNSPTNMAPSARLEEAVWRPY

The test has as its target RUNX1 (UniProt Q01196). Description: RUNX1 binding intensity (PBM fluorescence) in presence of ETS1, normalised to RUNX1-only experiment (arbitrary fluorescence units); higher = stronger binding. The note with it: RUNX1 concentration 2 nM; ETS1 concentration 25 nM. As to the method:
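Cooperative gcPBM on 36-bp genomic probes with neighbouring ETS1 and RUNX1 sites. Recombinant human RUNX1 (2 nM) was incubated alone or with ETS1 (25 nM) and detected with anti-RUNX1 antibody plus Alexa488 secondary. Values are medians over 4 replicate spots; the RUNX1+ETS1 data were normalised to the RUNX1-only data. The probes sit in constant array flanks that are not printed.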
TTTGTAAGAGGAGGAAGTGGTTTGTAAGAGGAGAAA: the RUNX1 binding intensity amounted to 1270.
Next, GAGGACGCGGAAGTCCTTCTTGCGGGGCGGAGCTAG: 890.
For the sequence GCCCAATTCCCGAATCCGGTCTGCGGCGCGCTCGGG, the RUNX1 binding intensity came to 1170.
The value for CTCCCACATCCGAAGCGGCGCAACCCACAACAGCCT was 1620.
Consider CCATTTCCGCGCACGTCTGCAGATGCGGTAGTCGAT, for which the RUNX1 binding intensity is 1830.
The value for GAGATACACAGCGACATCCGCCCGCAAGAGCATGGT was 1280.
The value for TTCAATCACAGGAAACAGACGTCACCCACAGACCTA was 983; that for AACTAAGTGCAGGGGAAGTTGTGGTTATTTTTTACC was 1760.
The value for AGGTTCCGGCGAAAGTGACCGAAAGTAACCGCCGGG was 967.
Take GGTTTCGCTTCCGGGTTAGGCGGCCGCAGAAGCGTA: the RUNX1 binding intensity is 1980.
Next, GCCGGGCACCCCGGAAGACCGCTGGGAACCGGCTTT: 1080; TGCGCCGCGGAACCCGGAAGTGGTCACGGAGCTCGG: 3970; TCCAAGGCGGAAAAAACCCGCCCTAAACCGCACCCC: 1460.
Next, GGGCGGGTCAGCGGAAGTGAGGGCGGTTGAGGCTGG: 1320.
For the sequence AGTGGCTACCACTTCCTTCTCTTACCACAGTTCCTT, the RUNX1 binding intensity was 4520.
Next, AAAGCAAACAGGAAGTGCTGTGGTAACAAGGCCCCA: 1820; GTGGGGCGGGCTTCCGGCGCTCCCACCGCGAGCCGA: 1500.
The value for TGCATGTGCAGCAGAGGAAACCACAAGTTATTCCCT was 1600; that for AACTTCCGAGGGAACTAACTGGTTTTAACCACATTG was 1190.
Next, TTATTTCCGGTGTTGATCTTTTTAGTGGTACCAGGC: 2990; TTTACTGAGAGGAAGTGGTTCTTGTGGGTGAAGGTC: 1530.
For the sequence CCTCCCTGAGGGGGAAGTGGTTTTTGAGTCTGAGTC, the RUNX1 binding intensity was found to be 1020.
Next, CAGGCAGGATGTTGACTCAGCTGCCAAGTGGTTTTG: 1020.
Take GAGAACTTCCGGTGCGCTCCCCGGGACTGCGGTCCC: the RUNX1 binding intensity was determined as 2780.
Turning to ATGGGTACAGGATTTCCTTTTGTGGTGATGAAAATG, the RUNX1 binding intensity worked out at 1200.
The value for CGCCCACCACTTCCTGCTGGCGGTCGGCAAGCGTTG was 8670; that for GAGCGCAGGACGGAAGCTCGGTGCGGGTGCGGCCTC was 917; that for CAGACCAGCCCAGGAAACAAGGAACCACAAAGCCAC was 992.
The value for GGTCAGGTGGGCGTTTCCTGTGGGCGTCTCCAACTC was 1240.
The value for CTCCGGCGGAAGTTGTCTCTTCGCCGCCGCCGCAGC was 1690; that for CCAACGAGCACTTCCGCTTCCCGCAGCTCCAGCGGC was 2650; that for TCCTGTAGTTTCCGGCTGAAGTGGTAAGGTTTTTGA was 1750.
With ATGCTAGAAAGCAGGAAGCCACAGACACGCCCCAAC, the RUNX1 binding intensity was 875.
In the case of ACGTGATGGCAGTCTTCCTGCCCACAAGTTCTGGTC, the RUNX1 binding intensity came to 1440.
Turning to CTCCACCGGATGCAGCAATGAAGGCCGCAGGAATGG, the RUNX1 binding intensity was found to be 1130.
The value for TGTCATCCCGGAAACTGATAACAAGACCGCGAGTCA was 1450; that for CCTCGCCCCCTTCCGCACCCACCCCACCGCGCTCCG was 2360.
The value for CTTTGCTGCAGGATGTTCTAACCACAAGCCCAGGAG was 7310.
Next, GCACAGGCCGGAAGGAAAAGGGTTGTGGGGCTCATT: 952.
As to GACACGTCTTTGGAAGGATGTGGTTGCCGTGGGTTT, the RUNX1 binding intensity worked out at 880.
